One may read the AC50 as the midpoint of the concentration-response curve, whichever way the signal moves.

Several values for one entry are separate records, joined by “and”; a condition that tells them apart may be missing. Equal entries are not always repeated. Inconclusive results are not listed. A structure can be active in one record and inactive in another. Activity calls are given as the source filed them. The calls were made as follows, unless noted: active = hit-call score of the fitted dose curve at least 0.9, where 1 is the maximum; inactive = score below 0.9.

Our source for the outcome and AC50 values is PubChem BioAssay (EPA / NIEHS).

Assay [1] in a line: CCTE_Shafer_MEA_acute_AB: CCTE's Alamar Blue Assay for Cytotoxicity in the Neural Acute Assay, Shafer Lab (AID 2284069; active = hit-call score of the fitted dose curve at least 0.9, where 1 is the maximum;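 also: active compounds lower the viability signal compared with DMSO wells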). Put shortly:
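Primary rat cortical neurons on MEA plates, exposed acutely after baseline recording on day 13 or 15 post-plating. Viability by CellTiter Blue resazurin reduction (1:6 reagent dilution), fluorescence 544/590 nm; loss of signal versus DMSO.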
For orientation: Resazurin is reduced to fluorescent resorufin, in cell work by metabolically active cells.

Assay [2] in a line: CCTE_Shafer_MEA_dev_per_burst_interspike_interval: CCTE's Neural Network Formation Assay for Burst Interspike Interval, Shafer Lab (AID 2284044).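 Also: mean spike spacing inside bursts as AUC over recordings on days 5 7 9 12.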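 As to AC50: potency for a decrease of within-burst interspike interval below DMSO level.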 Put shortly: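 Primary rat cortical neurons on 48-well MEA plates, exposed from day 0 through day 12, treatment renewed at DIV 5 and 9. Within-burst interspike interval recorded days 5, 7, 9, 12, well-averaged, summarised as AUC; negative fit versus DMSO.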

The nature of assay [3]: CCTE_Shafer_MEA_dev_burst_duration_mean: CCTE's Neural Network Formation Assay for Mean Burst Duration, Shafer Lab (AID 2284045).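 As to AC50: curve fitted for loss meaning shorter burst duration than DMSO.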 Summed up:
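Rat cortical cultures, 1.5 x 10^5 cells/well with laminin drop; continuous dosing days 0–12, media plus treatment refreshed DIV 5, 9. AxIS adaptive spike detection; mean single-electrode burst duration, AUC over four recordings, negative direction vs DMSO.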

Assay [4] can be described thus: CCTE_Shafer_MEA_dev_interburst_interval_mean: CCTE's Neural Network Formation Assay for Mean Interburst Interval, Shafer Lab (AID 2284046).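 Also: well-mean interburst interval of bursting electrodes as AUC over four recording days; curve fitted for decrease in interburst interval relative to DMSO.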 Put shortly:
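Recordings on days 5, 7, 9 and 12 give well-mean interburst interval across actively bursting electrodes, summarized as area under the curve. Cultures: rat cortical neurons, continuous exposure from day 0, compound renewed at feeds; decrease analyzed versus DMSO.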

The nature of assay [5]: CCTE_Shafer_MEA_dev_inter_network_spike_interval_mean: CCTE's Neural Network Formation Assay for Mean Inter-network Spike Interval, Shafer Lab (AID 2284047).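 As to AC50: potency for a decrease in mean inter-network spike interval below DMSO.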 Put shortly:
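Primary rat cortical neurons on 16-electrode MEA wells, exposed from plating day 0 through DIV 12, compound renewed at DIV 5 and 9 media changes. Mean interval between network-spike peaks recorded DIV 5, 7, 9, 12; collapsed as trapezoidal AUC, fitted downward versus DMSO.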

Assay [6] in a line: CCTE_Shafer_MEA_dev_network_spike_number: CCTE's Neural Network Formation Assay for Number of Network Spikes, Shafer Lab (AID 2284048).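 Also: synchronized bursts across electrodes counted on days 5 7 9 12 and integrated as AUC.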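 As to AC50: fit as a loss of signal meaning fewer network spikes than DMSO.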 Summed up: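 Rat cortical primary cultures on 48-well MEA (16 electrodes/well); continuous exposure DIV 0–12, full medium and treatment exchange DIV 5, 9. Readout: network spike count, AxIS adaptive detection, recordings DIV 5/7/9/12 collapsed to AUC; loss-of-signal fit, DMSO baseline.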

The nature of assay [7]: CCTE_Shafer_MEA_dev_network_spike_peak: CCTE's Neural Network Formation Assay for Mean Number of Electrodes in Network Spike, Shafer Lab (AID 2284049).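 As to AC50: fitted for loss of signal meaning fewer electrodes in network spikes than DMSO.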 Put shortly:
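Network-spike peak electrode count from recordings on days 5, 7, 9 and 12 was combined as trapezoidal area under the curve. Rat cortical cultures were treated continuously from plating, with compound renewed at each feed (DIV 5, 9); fits versus DMSO.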

Assay [8] is described as follows: CCTE_Shafer_MEA_dev_spike_duration_mean: CCTE's Neural Network Formation Assay for Mean Spike Duration, Shafer Lab (AID 2284051).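 Also: mean network spike duration pooled as area under curve over DIV 5 to 12 recordings.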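 As to AC50: potency for a decrease in mean network spike duration versus DMSO.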 Put shortly:
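Primary rat cortical neurons on 16-electrode MEA wells (PEI-coated, laminin in plating drop), exposed from plating through DIV 12 with compound renewed at DIV 5 and 9. Mean network-spike duration recorded DIV 5, 7, 9, 12; trapezoidal AUC across days, DMSO baseline.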

Assay [9] can be described thus: CCTE_Shafer_MEA_dev_per_network_spike_spike_number_mean: CCTE's Neural Network Formation Assay for Mean Number of Spikes in a Network Spike, Shafer Lab (AID 2284053).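 As to AC50: fitted as decrease in spikes per network spike relative to DMSO.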 Put shortly: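 Primary rat cortical neurons on 48-well, 16-electrode MEA plates were exposed from plating to DIV 12, with dosing renewed on DIV 5 and 9. Spikes per network spike (0.05 s peak window) were recorded on DIV 5, 7, 9 and 12 and collapsed as trapezoidal AUC versus DMSO.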

Assay [10] in a line: CCTE_Shafer_MEA_dev_per_network_spike_spike_percent: CCTE's Neural Network Formation Assay for Percent of Spikes in a Network Spike, Shafer Lab (AID 2284054). Summed up:
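Read-out: percent of spikes falling in a 0.05 s window at network-spike peak, from spontaneous MEA recordings on days 5, 7, 9 and 12; trapezoidal AUC; loss of signal versus DMSO. Rat cortical cultures, compound present throughout.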

Assay [11] in a line: CCTE_Shafer_MEA_dev_LDH: CCTE's Lactate Dehydrogenase Assay for Cytotoxicity in the Neural Network Formation Assay, Shafer Lab (AID 2284068; active = hit-call score of the fitted dose curve at least 0.9, where 1 is the maximum;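 also: exposure for twelve days from plating with re-dosing on DIV 5 and 9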). Summed up: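 Primary rat cortical neurons were plated on PEI/laminin MEA plates and exposed from day 0 for twelve days, with compound renewed at DIV 5 and 9. Cytotoxicity was determined by spectrophotometric LDH assay relative to DMSO.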

A short description of assay [12]: CCTE_Shafer_MEA_dev_mutual_information_norm: CCTE's Neural Network Formation Assay for Mutual Information Normalization, Shafer Lab (AID 2284091).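 As to AC50: mutual information between electrodes summarised as area under curve across four recording days; potency is for a decrease in mutual information relative to DMSO.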 Summed up:
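Neurons from rat cortex were seeded at 1.5 x 10^5 cells/well onto PEI-coated MEAs in a laminin drop, then exposed to compound from day 0 for twelve days. Network recordings on four days gave mutual information, summarised by AUC relative to DMSO.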

The nature of assay [13]: CCTE_Shafer_MEA_dev_correlation_coefficient_mean: CCTE's Neural Network Formation Assay for Mean Correlation Coefficient, Shafer Lab (AID 2284093).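 As to AC50: well mean pairwise spike train correlation integrated as AUC over recording days 5 to 12; potency fitted for loss of correlation relative to DMSO vehicle wells.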 Put shortly:
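Spontaneous activity recorded on days 5, 7, 9 and 12 post-plating; pairwise spike correlations are averaged across active electrodes and collapsed to an area-under-curve. Rat cortical cultures are dosed from plating through 12 days, with compound renewed at media changes.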

A further assay concerns DIO2 (gene 1734). In words: CCTE_GLTED_hDIO2: CCTE's human Deiodinase 2 (DIO2) Inhibition Assay, Great Lakes Toxicology and Ecology Division (GLTED) Lab (AID 2284050; active = hit-call score of the fitted dose curve at least 0.9, where 1 is the maximum). Put shortly: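 Inhibition is judged by reduced iodide release: uninhibited human DIO2 frees iodide from substrate over 3 h, measured afterward by Sandell-Kolthoff colorimetry. Iodinated chemicals or nitrite, iron and thiocyanate may interfere.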

The next assay relates to DIO3 (gene 1735). Kind of assay: CCTE_GLTED_hDIO3: CCTE's human Deiodinase 3 (DIO3) Inhibition Assay, Great Lakes Toxicology and Ecology Division (GLTED) Lab (AID 2284055; active = hit-call score of the fitted dose curve at least 0.9, where 1 is the maximum;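 also: potency is for inhibition seen as loss of released iodide signal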). Summed up:
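Human type 3 deiodinase, expressed via adenovirus system, was exposed to test chemicals for 3 hours in a cell-free format. Released iodide was then determined spectrophotometrically by Sandell-Kolthoff; plates ran in triplicate.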

Assay [14] is described as follows: CCTE_Shafer_MEA_dev_AB: CCTE's Alamar Blue Assay for Cytotoxicity in the Neural Network Formation Assay, Shafer Lab (AID 2284083; active = hit-call score of the fitted dose curve at least 0.9, where 1 is the maximum;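 also: twelve days of exposure from plating with re-dosing on DIV 5 and 9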). Summed up:
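Primary rat cortical neurons on PEI-coated 48-well MEA plates, 1.5 x 10^5 cells/well in laminin drop; compound exposure from day 0 of plating for twelve days, renewed at medium changes on DIV 5 and 9. Viability read as resazurin reduction by fluorescence, relative to DMSO.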

Assay [15] can be described thus: UKN2_HCS_IMR90_neural_migration: University of Konstanz (UKN) Leist Lab Neural Crest Cell Migration Assay in human induced IMR90 Pluripotent Stem Cells (UKN2) (AID 2284204). The settings on record: actives raise or lower the signal. Put shortly: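 Stopper-exclusion migration (cMINC), human iPSC-derived neural crest cells; N2-S + EGF/FGF; compound added 24 h post-stopper removal, 24 h exposure. Readout: calcein-AM/Hoechst 30 min, HCS fluorescence imaging; bidirectional fitting, DMSO baseline.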

Consider `CCNc1nc(N)nc(Cl)n1`, for which the outcome in [1] was inactive.

`CC(C)(c1ccc(O)cc1)c1ccc(O)cc1`: the outcome in [2], in [3], in assay [4], in assay [5], in assay [6] and in assay [7] was inactive. Besides, the result in assay [8], in [9], in [10], in assay [11], in assay [1] and in [12] was inactive. For the same molecule, the outcome in [13] was inactive. Besides, the AC50 in [7] was 20.8 µM (active); in assay [8] it was 15 µM (active); in assay [9], 15 µM (active); in [10], 6.65 µM (active); in assay [12], 1.95 µM (active).

As for `CCCCCOC(=O)COc1cc(N2C(=O)C3=C(CCCC3)C2=O)c(F)cc1Cl`, the figures for the AC50 in the assay on DIO2 (gene 1734) and with DIO3 (gene 1735) were 59.5 µM (active) and 100 µM (active), respectively.

In the case of `Cc1nn(C)c(Oc2ccccc2)c1C=NOCc1ccc(C(=O)OC(C)(C)C)cc1`, the AC50 in assay [2] is 0.00274 µM (active); in assay [3] it was 0.277 nM (active); in assay [4], 2.91 nM (active); in assay [5] it was 3.61 nM (active); in [6] it was 1.4 nM (active); in [7] it was 0.00317 µM (active). Also, the AC50 in assay [8] is 0.00141 µM (active); in assay [9] it was 0.00249 µM (active); in assay [10] it was 0.00238 µM (active); in assay [11], 2 nM (active); in assay [14] it was 9.23 nM (active); in [12] it was 0.00128 µM (active). For the same molecule, the AC50 in assay [13] is 2.29 nM (active); in [15], 6.55 µM (active). Also, the molecule was called inactive in assay [1].

For the molecule `OB(O)O`, the outcome in [2], in assay [3], in [4], in [5], in assay [6] and in [7] was inactive. Besides, the call in assay [8], in assay [9], in assay [10], in assay [1], in assay [14] and in [12] was inactive. In addition, the result in assay [13] was inactive.

Take `C=CCOC(Cn1ccnc1)c1ccc(Cl)cc1Cl` (stereo not given): the outcome in assay [1] was inactive.

As for `CC1(C)C(C=C(Cl)Cl)C1C(=O)OCc1cccc(Oc2ccccc2)c1` (stereo not given), the AC50 in assay [2] was 25.5 µM (active); in assay [4], 25.4 µM (active) and 10.1 µM (active); in assay [7], 23.2 µM (active) and 9.11 µM (active); in assay [8], 21.3 µM (active) and 10.1 µM (active); in [9], 17.3 µM (active) and 10.1 µM (active); in assay [10], 22.2 µM (active) and 5.34 µM (active). For the same molecule, the AC50 in [11] is 22.6 µM (active) and 9.58 µM (active); in assay [14] it was 26.4 µM (active) and 14.7 µM (active); in assay [12] it was 15 µM (active) and 5.01 µM (active); in assay [13], 15 µM (active) and 5.33 µM (active). The molecule was classed as inactive in [2], in assay [3], in [5] and in [6].

Take `O=C(Nc1ccc([N+](=O)[O-])cc1Cl)c1cc(Cl)ccc1O`: the molecule was called inactive in assay [1].

In the case of `CC(=O)S[C@@H]1CC2=CC(=O)CC[C@]2(C)[C@H]2CC[C@@]3(C)[C@@H](CC[C@@]34CCC(=O)O4)[C@H]12`, the AC50 is 26.1 µM (active) with DIO2 (gene 1734) and 100 µM (active) with DIO3 (gene 1735).

For the molecule `C#CCOC(=O)[C@@H](C)Oc1ccc(Oc2ncc(Cl)cc2F)cc1`, the outcome in assay [2], in [3], in assay [4], in [5], in assay [6] and in [7] was inactive. The result in [8], in assay [9], in [10], in assay [11], in [1] and in [12] was inactive. In addition, the outcome in [13] and in [15] was inactive. Besides, the AC50 in assay [14] was 10.1 nM (active).

Regarding `CC(C)(C)[C@@H](O)[C@@H](Cc1ccc(Cl)cc1)n1cncn1`, the molecule was classed as inactive in [1].

Regarding `Oc1ccc(C(c2ccc(O)cc2)C(Cl)(Cl)Cl)cc1`, the molecule was classed as inactive in [3], in [4], in [5], in assay [6], in [10] and in assay [11]. Further, the call in assay [14], in assay [12] and in [13] was inactive. The half-maximal activity concentration (AC50) is 12.9 µM (active) in assay [7]; 100 µM (active) in the assay on DIO2 (gene 1734); 4.75 µM (active) in [8]; 3.73 µM (active) in assay [9]; 143 µM (active) in the assay on DIO3 (gene 1735).

In the case of `CCN(CC)C(=O)c1cccc(C)c1`, the call in assay [2], in assay [3], in assay [4], in assay [5], in assay [6] and in assay [7] was inactive. In addition, the molecule was called inactive in assay [8], in assay [9], in [10], in assay [12], in assay [13] and in assay [15].

As to `O=C(c1ccccc1)C1CCCCC1`, the outcome in [1] was inactive.
